# Screens from PubChem.
# Tau fluor counter: counter-screen for tau fibril formation inhibitors; tau K18 P301L Alexa594 fluorescence, heparin fibrillization; Potency, µM (series often up to 57.7 µM), without a hit: at the top dose activity change, negative = decrease; 280,000 tested, 0.93% active; also: potency is read from the fitted curve at half-maximal effect; nearly all actives have a fitted effect of over 55% in size
#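 Human tau K18 P301L (15 uM unlabeled, 0.24 uM Alexa 594-labeled) in 100 mM sodium acetate pH 7 with 20 uM heparin, 6 hr at 37 C. ThT 30 uM added, 1 hr ambient; Alexa 594 FP and total fluorescence read at 555/632 nm.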
# Tau ThT inhib: blocks human tau fibril formation measured by thioflavin T; 270,000 tested, 2.1% active; recombinant tau K18 P301L, heparin-induced fibrillization, ThT fluorescence; Potency, µM (highest dose often 57.4 µM), inactives show at the top dose activity, negative = inhibition, actives largely listed as inhibitors; P10636; also: potency is read from the fitted curve at half-maximal effect; nearly all actives have a fitted effect of over 55% in size
# Target sequence (P10636 561-689 P618L limits assumed): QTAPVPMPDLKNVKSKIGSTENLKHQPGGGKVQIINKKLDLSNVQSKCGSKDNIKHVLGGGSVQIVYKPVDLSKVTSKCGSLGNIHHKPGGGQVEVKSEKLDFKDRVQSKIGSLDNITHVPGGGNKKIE
#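 Using a mix of unlabeled (15 uM) and Alexa 594-labeled (0.24 uM) tau K18 P301L, heparin-triggered fibrillization over 6 hr at 37 C was scored by ThT fluorescence.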
# Coupling enz: inhibits coupling enzyme system, counter-screen for aldolase hits; coupling enzyme system counterscreen, AmpLite Red fluorescence; activity change, negative = inhibition, % at 58.2 µM, hits read low; 290,000 tested, 0.67% active; AID 2472; in the data active = activity change below about -30%
#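 Counterscreen of the coupled detection system alone, without aldolase: glyceraldehyde-3-phosphate coupling enzymes plus AmpLite Red readout. Compounds at 57.5 uM final, 10 min RT preincubation, 20 min RT reaction, fluorescence 525/598 nm.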
# Tau FP inhib: blocks human tau fibril formation measured by polarization | AID 1468 | K18 P301L tau heparin fibrillization, Alexa594 FP, 6 h | 280,000 tested, 0.39% active | Potency, µM (top dose mostly 57.7 µM), for the others: top-dose activity, negative = inhibition, usual class: inhibitors | P10636; also: potency is read from the fitted curve at half-maximal effect; nearly all actives have a fitted effect of over 55% in size
#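 Steps: dispense K18 P301L tau (15 uM plus 0.24 uM Alexa 594 tracer, final) in pH 7 sodium acetate; add compound; add heparin (20 uM final); incubate 6 hr, 37 C; add ThT (30 uM final); after 1 hr ambient, read FP.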
# Sfp PPTase inh: Sfp phosphopantetheinyl transferase inhibition; 310,000 tested, 3.5% active; Q9F4F7; Potency, µM, without a hit: largest response in the series, negative = inhibition, hits mostly inhibitors; Biochemical Sfp PPTase activity, qHTS;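 also: the enzyme is Sfp with the accession as filed and its product quenches rhodamine fluorescence; potency is read from the fitted curve at half-maximal effect; 0% = enzyme reaction without inhibitor and -100% = no enzyme wells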
#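 Step 1, compound plus 15 nM Sfp-PPTase, 15 min, room temperature. Step 2, add rhodamine-CoA (5 uM) and BHQ-2-YbbR (12.5 uM). Step 3, read 525/598 nm fluorescence at 0 and 30 min.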
# Numbers without * were called inactive; ? = inconclusive; · = not tested or not shown; [ ] = remark or other dose. Rows were chosen to be rich in hits. Some 5.2% of all compounds tested hit in one or more screens of this group. Unless noted, calls follow the shape of the dose curve; as a rule, active = well fitted curve in the direction sought with a large enough effect; inconclusive = small, poorly fitted or top-dose-only effect, or another doubt; inactive = no such curve, though single readings can be large; an effect the other way counts as inactive or inconclusive. Unless noted, % is scaled to controls: 0 for no effect and ±100 for the full control effect.
SMILES,Tau fluor counter,Tau ThT inhib,Coupling enz,Tau FP inhib,Sfp PPTase inh
COc1ccc2nc(SC)c(C#N)cc2c1,-2%,2%,1,1%,-3%
COc1ccccc1N(CC(=O)Nc1ccc2c(c1)OCO2)S(=O)(=O)c1ccc(C)cc1,?,?,·,8%,·
CC1(C)CC(=O)C(C(C2=C(O)CC(C)(C)CC2=O)c2ccc(Br)s2)C(=O)C1 (stereo not drawn),4%,-7%,12,-1%,20µM*
OCCNC(=S)Nc1ccc2nsnc2c1,-3%,-9%,-47*,-8%,-39%
Cc1nc2ccccc2c(=O)n1-c1ccc(NC(=O)C(F)(F)F)cc1,4%,4%,·,-4%,·
CC1=NN(c2ccc([N+](=O)[O-])cc2)C(=O)C1[N+](=O)[O-] (stereo not drawn),?,13µM*,2,-1%,-12%
Cc1ccccc1Nc1nc(CSc2nnnn2-c2ccccc2)cs1,?,?,-6,7%,45µM*
CCN1C(=O)c2cccc3cccc1c23,-4%,-11%,-8,-1%,16µM*
COc1ccc(C(=O)O)nc1C,-6%,-3%,-1,3%,45µM*
CCc1ccc(/C=C/C(=O)c2cc(Br)ccc(=O)c2O)cc1,?,16µM*,0,?,14µM*
Cn1nnc(NC(=S)NC(=O)c2cccc3c(Br)cccc23)n1,·,·,-1,·,?
Cc1ccc(C(=O)N2c3nc(-c4ccco4)nn3C3(CCCCC3)[C@@H]3CCCC[C@@H]32)cc1,-1%,-1%,·,-2%,·
Oc1c(Br)cc(Br)cc1/C=N/Nc1ccc(Cl)nn1,·,·,5,·,-4%
Cc1cccc(Nc2ncnc3c2cnn3C)c1C,-2%,6%,·,-6%,·
CSc1nnc(-c2cc3c(s2)-c2ccccc2CC3)o1,-25%,?,1,-2%,18µM*
C=CCC(CC=C)(CNC(=O)C(=O)Nc1ccc(C)cc1)c1ccccc1,1%,-1%,·,-2%,·
CCOC(=O)c1sc(NC(=O)CSc2nc3c(cc2C#N)CCCCC3)c(C#N)c1C,-25%,-19%,-2,?,-26%
CC1=C(C#N)C(=O)N(C2CCS(=O)(=O)C2)C(=O)/C1=C\c1ccco1 (stereo not drawn),?,·,-31*,?,45µM*
C=C(C)COc1ccc(-c2n[nH]c(C)c2Oc2ccccc2OC)c(O)c1,-28%,?,-15,-6%,-17%
Cc1ccc(-c2csc(N3CCN(c4ccc5nc(-c6ccncc6)n(CCN6CCCCC6)c5c4)CC3)n2)cc1,·,·,-13,·,56µM*
Cn1c(=O)[nH]c(=O)c2c1[nH]c(=S)n2Cc1ccc(Cl)cc1,·,·,5,·,8.9µM*
CCOC(=O)c1c(S(=O)(=O)N2CCC(C(=O)N3CCN(c4ccc(F)cc4)CC3)CC2)c(C)n(C)c1C,8%,2%,·,7%,·
N#Cc1c(-c2ccccc2)cc(-c2ccccc2)nc1SCC(=O)NCC(=O)O,-2%,-11%,13,8%,20µM*
CCCC(C(=O)O)N1C(=O)/C(=C2\C(=O)N(C)c3ccccc32)SC1=S (stereo not drawn),-25%,?,-1,-9%,-6%
O=C(CN1CCC(n2nnc3cc(F)ccc32)CC1)NCc1ccco1,-16%,-12%,-28,-8%,56µM*
SMILES,Tau fluor counter,Tau ThT inhib,Coupling enz,Tau FP inhib,Sfp PPTase inh
Cn1c(=O)c2c(nc(SCC(=O)O)n2Cc2cc3c(cc2Cl)OCO3)n(C)c1=O,-9%,-13%,13,-10%,56µM*
O=C1CN(C(=O)c2ccc(Cl)cc2Cl)C(c2ccc(F)cc2)c2cc(F)ccc2N1 (stereo not drawn),-24%,-15%,·,-1%,·
O=S(=O)(c1ccccc1)N1CCC[C@@]2(CCN(c3ccncc3)C2)C1,·,·,3,·,19%
COc1ccc(-c2nc(-c3ccccc3)c(-c3cccs3)[nH]2)cc1OC,14µM*[quencher],?,-6,?,7%
Brc1ccc(-c2nn3c(-c4ccccn4)nnc3s2)o1,-4%,?,-3,-3%,8.9µM*
CCOC(=O)C1=C(C)N=c2s/c(=C\c3ccncc3)c(=O)n2C1c1ccc2c(c1)OCO2 (stereo not drawn),?,25µM*,0,?,-20%
CCc1[nH]c(=O)[nH]c1C(C)S(=O)(=O)c1ccc(C)cc1 (stereo not drawn),-19%,?,3,?,20µM*
O=C(Nc1ccccc1)Nc1csc2ccccc12,11µM*[quencher],?,-5,?,50µM*
CCc1ccccc1NC(=O)CCNS(=O)(=O)c1ccc2c(c1)CCCC(=O)N2,-7%,-2%,·,-2%,·
Cc1cc(NS(=O)(=O)c2ccc(C(C)C)cc2)no1,·,·,3,·,-1%
CCC(C)(C(=O)NC1CCCC1)N(Cc1cccs1)C(=O)c1ccccn1 (stereo not drawn),-8%,-3%,-38*,0%,14%
Cc1[nH]n(-c2ccc(F)cc2)c(=O)c1/C=N/c1sc2c(c1C#N)CCCC2,-13%,?,-1,3%,8%
N#CC1=C(S)N(c2ccccc2)C2(CCCCC2)NC1=O,-19%,?,16,?,28µM*
CCOC(=O)c1ccc(NC(=O)C2=C(C)C(=O)OC23CCN(C(C)C)CC3)cc1,2%,0%,·,3%,·
Cn1ccc(C(=O)Nc2sc3c(c2C(N)=O)CCCCC3)n1,·,·,·,·,32µM*
O=[N+]([O-])c1cc(CN2CCN(c3cccc(C(F)(F)F)c3)CC2)c2cccnc2c1O,-16%,16µM*,-14,1%,10%
COc1ccc(-n2c(NC(=O)c3ccc(Br)o3)c(C#N)c3nc4ccccc4nc32)cc1,?,14µM*,-16,-12%,-28%
Cn1c2ccc(F)cc2c2ncn(Cc3ccco3)c(=O)c21,-2%,-7%,-15,10%,50µM*
CN1CCN(C2=C(Cl)C(=O)N(c3ccc(Cl)cc3)C2=O)CC1,?,25µM*,2,?,-13%
CC(/C=C/c1cccc(Oc2ccc(F)cc2)c1)N(O)C(N)=O (stereo not drawn),-22%,?,·,-6%,-1%
S=C(Nc1ccccc1)Nc1ccc2cn[nH]c2c1,?,8.9µM*,-39*,-12%,1%
Cc1ccc(CNC(=O)C2CCCN(S(=O)(=O)c3cn(C)cn3)C2)cc1 (stereo not drawn),3%,3%,·,4%,·
COC(=O)c1ccccc1NC(=O)Cn1ncc2c(C)n(Cc3ccc(F)cc3)c(C)c2c1=O,-15%,?,·,0%,·
CC1CCN(S(=O)(=O)c2ccc3c(ccn3CCC(=O)NCc3ccccc3F)c2)CC1,-24%,-6%,·,4%,·
Cc1cc(Nc2ccccc2F)n2nc(Cc3ccc(Cl)cc3)nc2n1,16%,16%,·,-1%,·
O=C(Nc1ccccc1F)c1nc(S(=O)(=O)Cc2ccccc2F)ncc1Cl,-8%,?,·,2%,·
CC1=NOC(=O)/C1=C\c1ccc(-c2ccc(Cl)c(C(=O)O)c2)o1,-8%,?,4,-4%,56µM*
